Assay results: the supplement of paper PMC8253809

Tests used:
Test in all cases: growth inhibition (% activity, log2 RLU normalised to DMSO / staurosporine); higher = more growth inhibition
Details in all cases: 33 µM
[1] = test system: DIPGX29 (H3.3 K27M diffuse intrinsic pontine glioma line)
Procedure, shortened: (§1)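 The growth-inhibition value comes from CellTiter-Glo luminescence, log2-transformed, normalised per plate to % activity between solvent and positive control wells, and taken as the median over replicates. Treatment of pHGG cell lines and H9-derived neural stem cells with approved drugs was at a single final concentration of about 33 μM, in triplicate, for 7 days at 37 °C, 5% CO2.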

[2] = test system: DIPGX37 (H3.3 K27M diffuse intrinsic pontine glioma line)
Procedure, shortened: as §1

[3] = test system: DIPGX7 (H3.3 K27M diffuse intrinsic pontine glioma line)
Procedure, shortened: as §1

[4] = test system: DIPGX9 (diffuse intrinsic pontine glioma line)
Procedure, shortened: as §1

[5] = test system: HGGX39 (paediatric high-grade glioma line)
Procedure, shortened: as §1

[6] = test system: HGGX6 (H3.3 G34R paediatric high-grade glioma line)
Procedure, shortened: as §1

[7] = test system: HNSC
Procedure, shortened: as §1

[8] = test system: SUDIPGIV (diffuse intrinsic pontine glioma line)
Procedure, shortened: as §1

[9] = test system: SUDIPGVI (diffuse intrinsic pontine glioma line)
Procedure, shortened: as §1

[10] = test system: SUDIPGXIII (diffuse intrinsic pontine glioma line)
Procedure, shortened: as §1

Row | Compound | growth inhibition [1] [%] | growth inhibition [2] [%] | growth inhibition [3] [%] | growth inhibition [4] [%] | growth inhibition [5] [%] | growth inhibition [6] [%] | growth inhibition [7] [%] | growth inhibition [8] [%] | growth inhibition [9] [%] | growth inhibition [10] [%]
1 | COc1cc([C@@H]2c3cc4c(cc3[C@@H](O[C@@H]3O[C@@H]5CO[C@@H](C)O[C@H]5[C@H](O)[C@H]3O)[C@H]3COC(=O)[C@H]23)OCO4)cc(OC)c1O | 12.6 | 4.92 | 8.84 | 24.1 | 10.5 | 9.51 | 61.4 | 38.2 | 3.89 | 5.92
2 | CC(C)C[C@H](NC(=O)[C@H](Cc1ccccc1)NC(=O)c1cnccn1)B(O)O | 53.3 | 60.7 | 60 | 59.1 | 58.5 | 60.1 | 64.2 | 59.3 | 56.3 | 69.9
3 | CCCCC(=O)N(Cc1ccc(-c2ccccc2-c2nnn[nH]2)cc1)[C@H](C(=O)O)C(C)C | -2.21 | -1.28 | -0.538 | -0.058 | -2.05 | -0.244 | -3.37 | 4.24 | -0.599 | -8.43
4 | COc1c2occc2cc2ccc(=O)oc12 | -0.546 | -5.42 | -1.53 | -1.09 | -2.13 | -2.24 | 0.777 | -2.41 | -9.54 | -0.581
5 | CC1Cc2ccccc2N1NC(=O)c1ccc(Cl)c(S(N)(=O)=O)c1 (stereo not given) | -2.32 | 0.265 | -1.54 | -0.538 | 0.759 | 0.259 | -4.15 | -2.59 | -1.16 | -1.46
6 | Nc1ccc(O)c(C(=O)O)c1 | 0.36 | 1.83 | 0.431 | 2.63 | 1.1 | 1.6 | 2.49 | 0.538 | 1.92 | -1.01
7 | CN(C)CC/C=C1/c2ccccc2Sc2ccc(Cl)cc21 | -0.186 | 0.387 | 0.793 | 0.131 | 0.989 | 2.17 | -1.13 | -1.17 | -0.358 | -1.03
8 | Cc1onc(-c2ccccc2)c1C(=O)N[C@@H]1C(=O)N2[C@@H]1SC(C)(C)[C@@H]2C(=O)O | -1.74 | -1.12 | -1.18 | -0.122 | -0.815 | 0.0702 | -4.11 | 0.237 | 0.245 | -1.71
9 | CC(C)CC(N)=O | 0.179 | 0.749 | -0.469 | -0.164 | 0.0712 | 1.61 | -1.96 | -1.02 | -0.151 | -12.8
10 | NC(=O)C(c1ccccc1)(c1ccccc1)[C@@H]1CCN(CCc2ccc3c(c2)CCO3)C1 | 2.96 | 2.86 | 0.954 | 1.04 | 4.33 | 2.82 | 1.33 | 0.535 | 2.52 | 0.646
11 | NCCCC(O)(P(=O)(O)O)P(=O)(O)O | -0.387 | -3.88 | 0.704 | 0.583 | -0.159 | -0.423 | 1.02 | -0.208 | 1.59 | 0.669
12 | C[C@@H]1CCN(C(=O)CC#N)C[C@@H]1N(C)c1ncnc2[nH]ccc12 | 0.671 | -1.72 | 0.986 | -0.0672 | 1.55 | -3.29 | 19.9 | -0.0962 | -2.08 | 1.44
13 | CC(C)(C)c1cc(C(C)(C)C)c(NC(=O)c2c[nH]c3ccccc3c2=O)cc1O | 7.53 | 4.87 | 25.1 | 8.47 | 22.4 | 15.2 | 11.9 | 9.36 | 2.56 | 2.28
14 | Cc1cc(NC(=O)C2=C(O)c3ccccc3S(=O)(=O)N2C)no1 | -3.22 | -1.66 | -1.69 | -3.17 | -4.59 | -4.04 | 7.58 | -5.37 | -10.5 | -0.431
15 | CN(C)CCC(c1ccc(Cl)cc1)c1ccccn1 (racemic) | 1.65 | 2.71 | 2.71 | 1.38 | 3.68 | 0.339 | 4.41 | 1.92 | 4.15 | -0.538
16 | COC(c1ccccc1)(c1ccccc1)[C@H](Oc1nc(C)cc(C)n1)C(=O)O | 1.89 | 2.75 | 1.17 | 0.496 | 2.43 | 1.67 | 1.25 | -2.2 | 2.3 | -15.1
17 | C[C@@H](NCCCc1cccc(C(F)(F)F)c1)c1cccc2ccccc12 | 8.61 | 3.26 | 6.24 | 5.87 | 5.43 | 18.9 | 49.7 | 4.23 | -0.119 | 0.33

Row | Compound | growth inhibition [1] [%] | growth inhibition [2] [%] | growth inhibition [3] [%] | growth inhibition [4] [%] | growth inhibition [5] [%] | growth inhibition [6] [%] | growth inhibition [7] [%] | growth inhibition [8] [%] | growth inhibition [9] [%] | growth inhibition [10] [%]
18 | COC1C(O)CC(=O)OC(C)CC=CC=CC(OC2CCC(N(C)C)C(C)O2)C(C)CC(CC=O)C1OC1OC(C)C(OC2CC(C)(O)C(O)C(C)O2)C(N(C)C)C1O (stereo not given) | 0.981 | 1.73 | -0.322 | 0.622 | 1.26 | 1.89 | -0.2 | -0.377 | 1.86 | 0.183
19 | CN1C[C@@H]2C[C@H]1CN2c1cc2c(cc1F)c(=O)c(C(=O)O)cn2C1CC1 | 2.67 | 1.22 | 2.59 | 1.98 | 6.03 | 1.06 | 7.67 | 4.42 | 3.33 | 4.88
20 | NC(=O)N1c2ccccc2C=Cc2ccccc21 | -0.706 | 3.98 | 0.653 | 1.56 | 1.28 | 0.945 | 2.65 | 0.457 | 1.8 | -0.0848
21 | C[C@]12C=CC(=O)C=C1CC[C@@H]1[C@@H]2C(=O)C[C@@]2(C)[C@H]1CC[C@]2(O)C(=O)CO | -2.83 | -1.18 | -0.368 | -2.35 | -1.89 | -3.12 | -4.28 | -3.78 | -6.66 | 1.72
22 | CC(=O)Nc1ccccc1 | -2.81 | -0.334 | -1.79 | -2.39 | -2.41 | -0.159 | -3.95 | -0.657 | -5.47 | 0.153
23 | O=C(CCCN1CC=C(n2c(=O)[nH]c3ccccc32)CC1)c1ccc(F)cc1 | -2.81 | -3.22 | 1.35 | -2.63 | -0.994 | -4.16 | 3.11 | -2.04 | -2.84 | 0.682
24 | O=C(CCCN1CCN(c2ccccn2)CC1)c1ccc(F)cc1 | 1.87 | 0.83 | 5.21 | 1.29 | 4.4 | 3.31 | 1.17 | 0.0159 | -3.95 | 2.26
25 | CCOC(=O)C1=C(C)NC(C)=C(C(=O)OC)C1c1cccc(Cl)c1Cl (stereo not given) | 2.2 | 0.16 | 2.82 | 2.94 | 6.84 | -1.45 | 5.27 | 3.57 | 1.79 | -2.05
26 | N#CC[C@H](C1CCCC1)n1cc(-c2ncnc3[nH]ccc23)cn1 | -0.711 | -0.293 | 0.591 | -1.04 | 1.2 | -0.228 | -3.15 | -1.09 | 1.18 | -0.858
27 | C[C@]12CCC3=C4CCC(=O)C=C4CC[C@H]3[C@@H]1CC[C@@]2(O)CC#N | 1.43 | -1.59 | -0.302 | 0.24 | 0.279 | -1.72 | 0.249 | -0.958 | 1.03 | 0.668
28 | CCOC(=O)[C@H](CCc1ccccc1)N[C@@H](C)C(=O)N1Cc2ccccc2C[C@H]1C(=O)O | 1.41 | 1.99 | 3.28 | 3.18 | 5.5 | 3.4 | 5.54 | 3.99 | 0.712 | 0.247
29 | [I-].[K+] | -0.931 | -0.668 | -0.00688 | -0.676 | 0.215 | -4.01 | 20.4 | -0.567 | -0.261 | -4.16
30 | C=C1/C(=C\C=C2/CCC[C@]3(C)[C@@H]([C@H](C)/C=C/[C@H](C)C(C)C)CC[C@@H]23)C[C@@H](O)C[C@@H]1O | 0.433 | 1.95 | 5.3 | 2.6 | 3.71 | 2.65 | 3.33 | 0.335 | 1.4 | 1.03
31 | Nc1nc(=O)n([C@@H]2CS[C@H](CO)O2)cc1F | 0.68 | 3.05 | 1.33 | 1.75 | 1.6 | 0.276 | 0.206 | -0.429 | 2.25 | -2.25
32 | CC(NCCc1ccc(O)cc1)C(O)c1ccc(O)cc1 (stereo not given) | -0.577 | -0.38 | -0.502 | 1.19 | 1.54 | -0.151 | -0.0915 | -0.121 | 1.63 | -1.5
33 | CO[C@H]1C[C@@H]2CC[C@@H](C)[C@@](O)(O2)C(=O)C(=O)N2CCCC[C@H]2C(=O)O[C@H]([C@H](C)C[C@@H]2CC[C@@H](OC(=O)C(C)(CO)CO)[C@H](OC)C2)CC(=O)[C@H](C)/C=C(\C)[C@@H](O)[C@@H](OC)C(=O)[C@H](C)C[C@H](C)/C=C/C=C/C=C/1C | 1.36 | 0.103 | 4.97 | 14 | 6.98 | 5.24 | 3.52 | 1.47 | 3.49 | -0.989
34 | CCCCCCCCOc1ccccc1C(=O)Nc1ccc(C(=O)OCC[N+](C)(CC)CC)cc1 | 1.1 | -1.75 | 3.53 | 2.15 | 53.7 | 10.8 | 1.89 | 4.07 | -1.27 | 2.78
